ChEMBL document CHEMBL4513216, “Probing the Open Global Health Chemical Diversity Library for Multistage-Active Starting Points for Next-Generation Antimalarials” (ACS Infect Dis, 2020)
Screen size: about 69,000 compounds; about 8,600 (12%) showed an effect of 50% or more. This is one part of a sample in which strong results are shown more often than they occur.

system: Plasmodium berghei; test: Screen against P. berghei liver stage (PbLuc), transformed with Luciferase, at 10uM; format: functional, HepG2; conditions: tested at 10 uM

Point of comparison: `CCN(CC)C(=O)Cn1c(-c2ccc(Cl)cc2)nc(C)c(CCO)c1=O`, INHIBITION -21.8%. Against it:
- Cc1ccc(S(C)(=O)=O)cc1C(=O)N1CCCC(n2cncn2)C1 (configuration not stated) — higher, -12.1%
- CN(C)C(=O)CO[C@H]1CN(Cc2ccsc2)[C@@H]2COC[C@H]12 — higher, -0.284%
- CC(C)Cc1nc(NC(=O)c2cc(-c3cccnc3)n[nH]2)n[nH]1 — higher, 40.1%
- O=C(Nc1ncc[nH]1)c1cc(-c2cccnc2)n[nH]1 — higher, 57%
- COc1cccc(-c2cc(C(=O)Nc3nc[nH]n3)[nH]n2)c1 — lower, -43.7%
- CN1CC(=O)N(c2cccc(F)c2)CC12CCN(Cc1cccnc1)C2 (configuration not stated) — higher, 1.58%
- Cc1noc(C(C)C)c1C(=O)NCCC(=O)N1CCCCC1 — higher, -18%
- COc1ccccc1NC(=O)NC1(c2noc(CN(C)C)n2)CCCC1 — higher, 48.1%
- Cc1cccc(CN2CCc3nnc(Cn4cccc4)n3CC2)n1 — higher, 23.5%
- COCCNC(=O)Cn1c(-c2ccc(Cl)cc2)nc(C)c(CCO)c1=O — higher, 2.29%
- Cc1nc(-c2ccc(Cl)cc2)n(CC(=O)NC(C)C)c(=O)c1CCO — higher, 61.4%
- CCc1nnc(C(C)N2CCC(NC(=O)C3CCCCC3)CC2)o1 (configuration not stated) — higher, 11.3%
- CN(Cc1cnccn1)C(=O)[C@@]12CNC[C@@H]1CN(Cc1ccccc1)C2 — lower, -22.3%
- O=C(NCC1Cn2nnc(-c3cccc(F)c3)c2CO1)c1ccc[nH]1 (configuration not stated) — higher, 9.63%
- CCN1C[C@@H]2CN(S(=O)(=O)c3cccs3)C[C@@H]2C1=O — lower, -24.5%
- O=S(=O)(c1cccs1)N1CCN2C[C@H](OCC3CC3)C[C@H]2C1 — higher, 8.85%
- CCO[C@@H]1C[C@H]2CN(S(=O)(=O)c3cccs3)CCN2C1 — higher, 57.1%
- CCOc1ccc(N(C)S(=O)(=O)c2c[nH]c(C(C)C)n2)cc1 — higher, 10.3%
- CC(C)c1nc(S(=O)(=O)N(C)c2cc(F)ccc2F)c[nH]1 — higher, 23.3%
- CC(C)c1nc(S(=O)(=O)N(C)c2ccc(F)cc2)c[nH]1 — higher, 54.8%
- CNC(=O)c1cn[nH]c1C1CCCN1C(=O)c1ccccn1 (configuration not stated) — higher, -20.6%
- COCCn1cnnc1C1CCCN(c2cnccn2)C1 (configuration not stated) — higher, 30.4%
- CSCCC(=O)N[C@H]1CC[C@H](Nc2nccc(-c3ccncc3)n2)C1 — higher, 0.923%
- CSCC(=O)N[C@H]1CC[C@H](Nc2nccc(-c3ccncc3)n2)C1 — higher, 14.2%
- COCCC(=O)N[C@H]1CC[C@H](Nc2nccc(-c3ccncc3)n2)C1 — higher, 61.5%
- Cc1cc(C(F)(F)F)nc(C2COCCN2S(C)(=O)=O)n1 (configuration not stated) — higher, 33.65%
- CC(C)OCCCNS(=O)(=O)c1ccc2c(c1)NC(=O)C(C)O2 (configuration not stated) — higher, -4.87%
- COc1cc(NCc2ccc(Cl)cc2)c(-c2nn[nH]n2)cc1OC — higher, 22.6%
- O=C(CCCn1ccnc1)N1CCC2(CC1)[C@H](O)C[C@@H]2OCCO — higher, 18%
- O=C(CCCn1cncn1)N1CCC2(CC1)[C@H](O)C[C@@H]2OCCO — higher, 54.4%
- O=C(CCn1cc(Cl)cn1)N1CCC2(CC1)[C@H](O)C[C@@H]2OCCO — higher, 75.7%
- O=C(CCn1cc(Cl)cn1)N1CCCC(O)(CO)CC1 (configuration not stated) — higher, -15.6%
- O=C(CCn1cc(Cl)cn1)N1CCC2(CC1)OCCCC2O (configuration not stated) — higher, 2.79%
- O=C(CCn1cncn1)N1CCC2(CC1)[C@H](O)C[C@@H]2OCCO — higher, 12.7%
- Cc1nc(C)n(C2CCCN(C(=O)CCOCC(C)C)C2)n1 (configuration not stated) — higher, 7.27%
- Cc1cc(N2CCN(CC(=O)N(C)C)CC2)nc(-c2ccncc2)n1 — higher, 4.74%
- CNc1cc(C2CN(C(=O)c3cnn(C)c3)CCO2)nc(C)n1 (configuration not stated) — higher, 25.8%
- CCC(Cn1ccnc1)n1cnc2c(C)csc2c1=O (configuration not stated) — higher, 14.9%
- Cc1nc(C2CCCN2Cc2cc(Cl)c3c(c2)OCCO3)no1 (configuration not stated) — higher, 45.4%
- Cc1nc(C2CCCN2Cc2cc(Cl)c3c(c2)OCO3)no1 (configuration not stated) — higher, 44.3%
- Cc1nc(C2CCCN2Cc2cc(Cl)c3c(c2)OCCCO3)no1 (configuration not stated) — higher, 52.2%
- COc1ccc(C)cc1CNCc1ccc(-n2nc(C)cc2C)nc1 — higher, 18.6%
- Cc1nc(CNCc2ccc(N3CCC(CO)CC3)nc2)cs1 — higher, -11.6%
- Cc1ccc(CNCc2ccc(N3CCC(CO)CC3)nc2)c(C)c1 — higher, 58.7%
- Cc1ncsc1C(=O)OCCN1CCCCCC1=O — lower, -60.9%
- CCCc1n[nH]c(C2CN(C(=O)CCn3nc(C)cc3C)CCO2)n1 (configuration not stated) — higher, 34.6%
- CCc1n[nH]c(C2CN(C(=O)CCc3cccs3)CCO2)n1 (configuration not stated) — higher, 51.3%
- CCCc1n[nH]c(C2CN(C(=O)CCCn3ccnc3)CCO2)n1 (configuration not stated) — higher, -18.9%
- CCc1n[nH]c(C2CN(C(=O)Cc3cccs3)CCO2)n1 (configuration not stated) — lower, -33.7%
- CCCc1n[nH]c(C2CN(C(=O)CCCn3cccn3)CCO2)n1 (configuration not stated) — higher, 1.81%
- CCCc1n[nH]c(C2CN(C(=O)CCCn3ccnc3C)CCO2)n1 (configuration not stated) — higher, 87.2%
